We go through 65 compounds from PubChem BioAssay AID652115 (Broad Institute, 2013).

Where “and” joins values, the source holds several entries; their conditions need not be identical. Equal values may be shown once. About 3,800 (1.2%) of roughly 330,000 compounds were called active. Only a selection was taken, and actives are over-represented in it overall. Values without a mark were called inactive. Cut-off read from the data, not from the text of the source: active = inhibition above about 15%; inconclusive = no clear call, values can overlap the other calls; inactive = below that.

As usually defined, the inhibition is the drop in the measured response relative to a control, in per cent.

For the test, the target named is NAD-dependent protein deacylase sirtuin-5, mitochondrial (Homo sapiens) (UniProt Q9NXA8). The test is described as follows: SIRT5 desuccinylase inhibitors, primary screen, biochemical, fluorescence imaging, single point, set 5 (AID 652115). Conditions: Purified SirT5, succinyl-peptide AMC, trypsin-coupled fluorescence; at 15 µM; active compounds read high.
Sequence of NAD-dependent protein deacylase sirtuin-5, mitochondrial (Homo sapiens) (Q9NXA8 whole entry, looked up): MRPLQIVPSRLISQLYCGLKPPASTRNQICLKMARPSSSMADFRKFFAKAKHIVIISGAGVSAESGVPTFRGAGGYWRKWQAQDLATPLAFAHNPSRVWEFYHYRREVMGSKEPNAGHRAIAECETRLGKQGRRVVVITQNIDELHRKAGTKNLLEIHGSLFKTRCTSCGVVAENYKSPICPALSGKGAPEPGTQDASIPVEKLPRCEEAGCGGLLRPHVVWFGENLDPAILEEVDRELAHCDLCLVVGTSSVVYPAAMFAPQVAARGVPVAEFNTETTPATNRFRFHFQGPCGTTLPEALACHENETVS
Consider `C[C@H](CO)N1C[C@H](C)[C@H](CN(C)CC2CCCCC2)OCCCC[C@H](C)Oc2ccc(NS(=O)(=O)c3ccc(F)cc3)cc2C1=O`, for which the inhibition is 13.2%. Regarding `CCCC#Cc1ccc([C@H]2[C@H](CO)N3CCCCN(S(=O)(=O)CC)C[C@@H]23)cc1`, the inhibition was -5.72%. Under `O=C(Nc1c(C(=O)N2CCCCC2)cnn1-c1ccccc1)c1ccco1` stands 0.316%. Next, `C[C@H]1CN([C@@H](C)CO)C(=O)c2cc(C#CC3CCCCC3)cnc2O[C@H]1CN(C)S(=O)(=O)c1ccccc1`: 13.2%; `C[C@H]1CN([C@@H](C)CO)C(=O)Cc2cc(NC(=O)Nc3ccc4c(c3)OCO4)ccc2O[C@H]1CN(C)CC1CC1`: -1.18%; `O=C(Cc1ccccc1)N[C@H]1C=C[C@H](CC(=O)N2CCCCC2)O[C@@H]1CO`: 1.42%.

For `CC(C)(C)c1cc(C(=O)NN)n(Cc2ccc(Cl)cc2Cl)n1`, the inhibition was 1.67%.

Regarding `C[C@H](O)C#Cc1ccc2c(c1)O[C@H](CN(C)Cc1ccccn1)[C@@H](C)CN([C@@H](C)CO)S2(=O)=O`, the inhibition is 2.94%. Under `Cc1ccc(S(=O)(=O)N(Cc2cc3ccccc3[nH]c2=O)CC2CCCO2)cc1` (stereo not given) stands 23.6% (active); under `CCN(c1ccccc1)S(=O)(=O)c1ccc2[nH]c(=O)[nH]c2c1`, 23.9% (active).

On to `CN(C)CC(=O)Nc1ccc2c(c1)[C@H]1C[C@@H](CC(=O)NCc3ccc(Cl)cc3)O[C@@H](CO)[C@H]1O2`, for which the inhibition is 4.32%. `C[C@@H]1CN([C@H](C)CO)C(=O)Cc2cc(NC(=O)CCC(F)(F)F)ccc2O[C@@H]1CN(C)Cc1ccncc1`: the inhibition is -3.99%. `C[C@@H]1CN([C@@H](C)CO)S(=O)(=O)c2ccc(C3=CCCC3)cc2O[C@@H]1CN(C)Cc1ccncc1`: the inhibition is 0.906%.

For `CO[C@@H]1CN(C)C(=O)c2ccc(NC(=O)C3CCCCC3)cc2OC[C@@H](C)N(Cc2nccs2)C[C@@H]1C`, the inhibition is 3.01%. Under `O=C(C1CCC1)N1CC(=O)N2[C@H](C1)[C@@H](c1ccc(-c3ccccc3F)cc1)[C@@H]2CO` stands 3.28%; under `CCNC(=O)[C@H]1[C@H](CO)[C@H]2Cn3c(ccc(-c4cccc(OC)c4)c3=O)[C@H]2N1Cc1nccs1`, -15.5%. Next, `O=S(=O)(c1ccccc1F)N1[C@@H]2CNC[C@H]1C2c1ccc(-c2cncnc2)cc1` (stereo not given in full): -2.66%; `COc1ccc(Br)cc1/C=N/Nc1ccc(S(=O)(=O)Nc2ccccc2C(=O)O)cc1[N+](=O)[O-]`: 47.2% (active); `O=C(CCN1C(=O)C2C3C=CC(C3)C2C1=O)Oc1ccc2ccccc2c1` (stereo not given): 19.8% (active).

As to `CC1COc2ccccc2N1S(=O)(=O)c1ccccc1` (stereo not given), the inhibition was -1.33%. Consider `CN1c2ccc(-c3ccccc3)cc2[C@@H]2[C@@H](CCN2C(=O)c2ccccc2)[C@H]1CO`, for which the inhibition was 6.95%.

As to `C=C[C@H](OC)[C@@H](O)c1ccc(OC)c(O)c1`, the inhibition was -1.66%. Next, `C[C@H]1CN([C@@H](C)CO)C(=O)c2cc(-c3ccccc3F)cnc2O[C@@H]1CN(C)C`: -1.72%; `C/C=C/c1ccc2c(c1)O[C@H](CN(C)Cc1cccc(F)c1)[C@H](C)CN([C@H](C)CO)S2(=O)=O`: 18% (active); `O=C(C[C@@H]1C[C@@H]2c3cc(NS(=O)(=O)c4ccc(F)cc4)ccc3O[C@@H]2[C@H](CO)O1)NCc1cc(F)ccc1F`: -3.29%. Under `CNC(=O)C[C@H]1CC[C@H]2[C@H](COc3ccc(NC(=O)c4cccc(F)c4)cc3C(=O)N2C)O1` stands -1.94% and 2.58%; under `C[C@@H]1CN([C@H](C)CO)C(=O)c2cccc(NS(=O)(=O)c3ccc(F)cc3)c2O[C@@H]1CN(C)S(=O)(=O)c1ccccc1`, 3.68%. Next, `COc1ccc(S(=O)(=O)Nc2ccc3c(c2)C(=O)N([C@@H](C)CO)C[C@@H](C)[C@H](CN(C)Cc2ccc(C(F)(F)F)cc2)OCCCC[C@@H](C)O3)cc1`: 16.7% (active); `O=C(CC1CC1)Nc1ccc2c(c1)[C@@H]1C[C@@H](CC(=O)NC3CCCCC3)O[C@@H](CO)[C@@H]1O2`: -2.5%; `CO[C@@H]1CN(C)C(=O)c2cc(NC(C)=O)ccc2OC[C@H](C)N(C(=O)CC2CC2)C[C@@H]1C`: 0.181%. Turning to `CN1C(=O)c2cc(NC(=O)c3cscn3)ccc2OC[C@@H]2O[C@H](CC(=O)N3CCCCC3)CC[C@H]21`, the inhibition is 10.6%. Regarding `CN1c2ccc(-c3ccccc3)cc2[C@H]2[C@H](CCN2C(=O)Cc2ccccn2)[C@H]1CO`, the inhibition is 21.9% (active). Next, `O=[N+]([O-])c1ccc(N2CCOCC2)cc1`: -2.77%.

In the case of `CCC(=O)N1CC(=O)N2[C@@H](CO)[C@@H](c3ccc(C#CC4CCCC4)cc3)[C@@H]2C1`, the inhibition is -0.876%. Under `C[C@@H]1CN([C@@H](C)CO)C(=O)c2ccccc2-c2ccccc2CO[C@H]1CN(C)C(=O)Nc1ccccc1` stands -1.46%. Next, `Cc1ccc(SCCC(=O)NCc2ccccn2)cc1`: -1.1%; `CCCN1[C@H](C(=O)NC2Cc3ccccc3C2)[C@@H](CO)[C@@H]2Cn3c(cccc3=O)[C@@H]21`: 2.03%; `CO[C@H]1CN(C)C(=O)c2ccc(NC(=O)c3ccno3)cc2OC[C@@H](C)N(S(C)(=O)=O)C[C@H]1C`: 17% (active).

As to `COc1cccc(S(=O)(=O)N(C)C[C@H]2Oc3cc(C#CCN(C)C)ccc3S(=O)(=O)N([C@H](C)CO)C[C@H]2C)c1`, the inhibition was 2.32%. Under `C[C@H]1CN([C@@H](C)CO)C(=O)c2cccc(NC(=O)Nc3ccc(C(F)(F)F)cc3)c2O[C@H]1CN(C)C(=O)NC1CCCCC1` stands 2.24%. Under `Cn1c(CC(=O)Nc2ccc(F)cc2)nnc1SCC(=O)NC1CCCCC1` stands 0.115%; under `COCC(=O)N(C)C[C@@H]1Oc2cc(C#CCC(C)C)ccc2S(=O)(=O)N([C@@H](C)CO)C[C@@H]1C`, 15.3% (active). Under `Cc1nnc(SCC2=C(C(=O)O)N3C(=O)C(NC(=O)Cn4nc(C)c(Cl)c4C)C3SC2)s1` (stereo not given) stands -1.34%. As for `Cc1ccccc1NC(=O)CN1C(=O)N/C(=C\c2cccn2-c2cccc(C(=O)O)c2)C1=O`, the inhibition was 18.5% (active). Next, `O=C(C[C@H]1CC[C@H]2[C@@H](COC[C@@H](O)CN2Cc2cccc(C(F)(F)F)c2)O1)NCc1ccncc1`: 2.67%. Next, `CC(C)Oc1ccc(C(=O)NCC(=O)Nc2ccc3c(c2)CCC3)cc1`: -4.19%. Under `O=C(C1CCC1)N1CC(=O)N2[C@@H](CO)[C@@H](c3ccc(C#Cc4cccc(F)c4)cc3)[C@@H]2C1` stands -4.53%; under `Cc1ccccc1S(=O)(=O)N[C@@H]1CC[C@H](CCn2cc(-c3ccc(F)cc3)nn2)O[C@@H]1CO`, -4.75%; under `CCN(CC)c1ncnc2c1ncn2[C@H]1CN(Cc2cccs2)C[C@@H](CO)O1`, 0.751%.

In the case of `CN(C)Cc1cn(CC[C@H]2CC[C@H](NC(=O)Nc3ccccc3F)[C@@H](CO)O2)nn1`, the inhibition is -13.2%. Under `O=C(c1cccnc1)N1CC(=O)N2[C@H](C1)[C@H](c1ccc(-c3ccccc3F)cc1)[C@@H]2CO` stands -2.3%; under `C[C@H]1CN([C@@H](C)CO)C(=O)Cc2cc(NS(=O)(=O)c3ccccc3)ccc2O[C@H]1CN(C)Cc1ccc(C(=O)Nc2ccccc2N)cc1`, 18.7% (active); under `Cc1noc(C)c1S(=O)(=O)N(C)C[C@H]1Oc2ccc(NC(=O)C3CCCCC3)cc2C(=O)N([C@H](C)CO)C[C@@H]1C`, -3.3%. Under `Cc1cc(=O)[nH]c(N/N=C/c2ccc3c(c2)OCCO3)n1` stands 2.57%.

For `CC(C)C(=O)Nc1ccc2c3c(cccc13)CC2`, the inhibition is 18.7% (active). Next, `CCS(=O)(=O)Nc1ccc2c(c1)C(=O)N(C)[C@H]1CC[C@@H](CC(=O)Nc3ccccc3)O[C@H]1CO2`: 2.87%; `C[C@H](O)C#Cc1ccc2c(c1)O[C@@H](CN(C)C(=O)C1CCCCC1)[C@H](C)CN([C@@H](C)CO)S2(=O)=O`: 5.37%; `CCCCN(C(=O)c1ccc(S(=O)(=O)N2CCOCC2)cc1)C1CCS(=O)(=O)C1` (stereo not given): 2.17%.

`CN1CCN(C(=O)C[C@@H]2C=C[C@@H](NS(=O)(=O)c3cccc(F)c3)[C@@H](CO)O2)CC1`: the inhibition was 1.94%. As for `N#Cc1ccc(-c2ccc(C3[C@@H]4CN(S(=O)(=O)c5ccccc5F)C[C@H]3N4)cc2)cc1` (stereo not given in full), the inhibition was -1.48% and -0.825%. Under `CCNC(=O)C[C@H]1CC[C@@H]2[C@H](COC[C@H](O)CN2C(=O)Nc2c(C)noc2C)O1` stands -2.07%; under `CO[C@H]1CN(C)C(=O)c2cc(NC(=O)c3cnccn3)ccc2OC[C@@H](C)N(CC2CC2)C[C@@H]1C`, 0.994%; under `C[C@@H]1CCCCO[C@H](CN(C)CC2CCCCC2)[C@H](C)CN([C@H](C)CO)C(=O)c2cc(NS(=O)(=O)c3ccc(F)cc3)ccc2O1`, 16% (active). As to `CO[C@@H]1CN(C)C(=O)c2cc(NC(=O)C3CC3)ccc2OC[C@@H](C)N(Cc2nccs2)C[C@@H]1C`, the inhibition was -0.135%. Under `Cc1cccc(CN(C)C[C@H]2OCc3cn(nn3)CCCC(=O)N([C@@H](C)CO)C[C@H]2C)c1` stands -2.48%.
